According to PubChem BioAssay AID1578 (Sanford-Burnham Center for Chemical Genomics, 2009):
Hit rate of the full screen: of about 290,000 compounds, about 3,000 (1%) were called active. Rule as the data show it: active = inhibition mostly above about 36% (no sharp cut-off); inactive = mostly below about 34%. This excerpt belongs to a sample that is enriched for actives.

Assay: NOD1 signaling inhibitors, primary screen, cell-based, luminescence, uHTS (AID 1578);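 also: HEK-293T reporter cells stimulated with the NOD1 agonist gamma-tri-DAP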
Conditions: NOD1-driven NF-kB luciferase reporter cells, at 4 µM, stronger effect = higher value

| SMILES | inhibition |
| --- | --- |
| COc1cc(/C=C2\SC(=S)NC2=O)ccc1OS(=O)(=O)c1ccccc1 | 4.1% (inactive) |
| NC(=O)COC(=O)c1ccc(NS(=O)(=O)c2ccc3c(c2)OCCO3)cc1 | -9.9% (inactive) |
| CCCCCCCC(=O)N/N=C(\C)c1cccnc1 | 7.8% (inactive) |
| Cc1cc(C)n(C(=O)CNC(=O)c2ccccc2Br)n1 | -28.7% (inactive) |
| CCCCCN1C2=NCCN2c2ccccc21 | -41.3% (inactive) |
| COc1cccc(CNC(=O)CSCc2cnn(-c3ccccc3)c2-n2cccc2)c1 | 19.5% (inactive) |
| CN(C)c1ccc(NC(=O)c2cnsn2)cc1 | 65.7% (active) |
| Cc1ccc(S(=O)(=O)N[C@@H](Cc2ccccc2)C(=O)CCl)cc1 | 87.7% (active) |
| O=C(Nc1nc2ccc(F)cc2s1)c1cccs1 | -59.7% (inactive) |
| COc1ccc(-c2cc(C(F)(F)F)nc(S(=O)(=O)CCCC(=O)Nc3cc(C)on3)n2)cc1OC | 32.1% (inactive) |
| O=C(Cc1ccccc1)NCCc1cn2ccsc2n1 | -3.8% (inactive) |
| O=C(CSc1nc(-c2ccccc2)c(-c2ccccc2)[nH]1)Nc1ccc2c(c1)OCO2 | -5.7% (inactive) |
| C=CCc1ccc(O)c(-c2ccc(O)c(CC=C)c2)c1 | -6.9% (inactive) |
| CC(=O)Nc1nnc(CSCc2ccccc2F)s1 | -5.5% (inactive) |
| Cn1c(=O)c2c(nc3n2CC(COc2ccccc2)O3)n(C)c1=O (stereo unspecified) | -8.7% (inactive) |
| CC(C)N1C(=O)S/C(=C/c2ccc(Sc3nc4ccccc4[nH]3)o2)C1=O | 50.1% (inactive) |
| COc1ccc(C(=O)Nn2c(SCC(=O)NCc3ccccc3)nc3ccccc3c2=O)cc1 | 18.4% (inactive) |
| Cc1ccc(S(=O)(=O)NC(C)C(=O)Nc2ccc3c(c2)OCO3)cc1 (stereo unspecified) | -7.4% (inactive) |
| CCOC(=O)CC(=O)CSc1nc2ccccc2c(=O)n1-c1ccc(C(=O)N2CCOCC2)cc1 | 6.8% (inactive) |
| c1ccc(-c2nnsc2-c2ccccc2)cc1 | 6.7% (inactive) |
| COc1ccc2c(CC(=O)NCCN3C(=O)S/C(=C\c4cccnc4)C3=O)coc2c1 | 68% (active) |
| COCCN1CCn2c(nc3cc(NC(=O)c4cccs4)ccc32)C1 | -28.2% (inactive) |
| C=CCC(=O)NC1CCCc2c1cnn2-c1cc(F)cc(F)c1 (stereo unspecified) | 6.1% (inactive) |
| O=C(COc1ccccc1Cl)NNC(=O)c1cc(S(=O)(=O)N2CCOCC2)ccc1N1CCCC1 | -47.2% (inactive) |

| SMILES | inhibition |
| --- | --- |
| Cc1nc2c(=O)n(C)c(=O)n(C)c2nc1Cl | 94.4% (active) |
| NCCc1nnc(SCC(=O)Nc2ccc(Br)cc2)o1 | -15.9% (inactive) |
| Cc1nc(N2CCN(c3ccccn3)CC2)c2c(C)c(C(=O)Nc3ccc(Cl)cc3)sc2n1 | -14% (inactive) |
| COc1ccc(C2(C)NC(=O)N(CC3CCCCC3)C2=O)cc1 (stereo unspecified) | 1.3% (inactive) |
| O=C(Nc1ccc(F)cc1)Nc1nnc(-c2ccncc2)s1 | -10.7% (inactive) |
| S=C(N/N=C/c1ccc(Cl)cc1)N1CCOCC1 | 63.9% (active) |
| COC(=O)c1ccc2nc(-c3cccc(N)c3)cn2c1 | 40.5% (inactive) |
| c1ccc(CCSc2ncnc3nc[nH]c23)cc1 | -1.6% (inactive) |
| COc1cccc(-c2nnc3sc(C4CCCCC4)nn23)c1 | 96.4% (active) |
| Cc1cc(CNC(=O)c2cccc([N+](=O)[O-])c2C)c2ccccc2n1 | 2.7% (inactive) |
| CCOC(=O)NC(=O)/C(C#N)=N\Nc1cccc(OC)c1 | -43% (inactive) |
| CC(C)(C)C(=O)Nc1cc2nn(-c3ccccc3)nc2cc1Cl | 87.1% (active) |
| Cc1nc(N2CCN(S(=O)(=O)c3ccc(Br)cc3)CC2)c2c(C)c(C)sc2n1 | 3.7% (inactive) |
| Cc1ccc(C)c(NC(=O)C2CCCN(S(=O)(=O)c3c(C)noc3/C=C/N(C)C)C2)c1 (stereo unspecified) | -11.5% (inactive) |
| COc1ccc(S(=O)(=O)NCCc2c(C)nn(C)c2Oc2ccccc2)cc1 | -4.8% (inactive) |
| Cc1ccc(C(=O)NC2CC3CCCC(C2)N3Cc2ccccc2)cc1 (stereo unspecified) | 59% (active) |
| c1ccc2c(c1)ncn2Cc1nnc2sc(-c3ccc4c(c3)OCO4)nn12 | -4.4% (inactive) |
| Cc1cccc(N2CCN(Cc3nc(-c4ccccc4Cl)oc3C)CC2)n1 | -11.6% (inactive) |
| O=C1/C(=C\c2cccc(O)c2O)SC(=S)N1Cc1ccccc1 | -20.4% (inactive) |
| Cc1cccc(N2CCN(C(=O)c3cc(S(=O)(=O)N4CCOCC4)cn3C)CC2C)c1 (stereo unspecified) | -17.7% (inactive) |
| Cc1cc(N/N=C/c2ccccc2F)nc(NCc2ccccc2)n1 | -2.7% (inactive) |
| CCN1CCN(Cc2ccc(C(=O)Nc3ccc(C)c(NCc4cnc(NC(=O)OC)cn4)c3)cc2C(F)(F)F)CC1 | -2.2% (inactive) |
| COC(=O)N/N=C/c1cc(Cl)cc(Cl)c1OCc1ccccc1F | -1.4% (inactive) |
| CCCCCCCN(C(=O)CCl)c1cccc(C)c1 | 57.4% (active) |

| SMILES | inhibition |
| --- | --- |
| O=C(CCS(=O)(=O)c1ccccc1)Nc1nncs1 | 3.3% (inactive) |
| COc1ccc(C2CC(c3cccs3)=NN2S(C)(=O)=O)cc1 (stereo unspecified) | -18% (inactive) |
| Cc1cc(OCC(=O)Nc2ccncc2)ccc1Cl | 27.1% (inactive) |
| COc1ccc(OCc2nc(N)nc(Nc3cccc(C)c3C)n2)cc1 | -7% (inactive) |
| Cc1c(C(C)C)c(=O)n(-c2ccc(S(=O)(=O)NC(C)C)cc2)n1C | 8.6% (inactive) |
| N#CC(c1nc2ccccc2nc1N1CCCCC1)S(=O)(=O)c1ccc(Cl)cc1 (stereo unspecified) | 88.1% (active) |
| COc1ccc(-c2csc(NC(=O)CCS(=O)(=O)c3ccccc3)n2)c(OC)c1 | -13.4% (inactive) |
| S=c1sc2c(N3CCOCC3)ncnc2n1-c1ccccc1 | 9% (inactive) |
| COc1ccccc1CN1CC(C(=O)N(C)CCCn2nc(C)cc2C)CCC1=O (stereo unspecified) | -33.8% (inactive) |
| NC(=O)c1ccc(Oc2ccc(Cl)cc2)c([N+](=O)[O-])c1 | 2.7% (inactive) |
| Cc1nc(CN(C)C(=O)c2cc(COc3c(F)cccc3F)on2)cs1 | -40.5% (inactive) |
| CCCOc1ccc(C(=O)CCN2CCCCC2)cc1 | 35.7% (inactive) |
| CCn1c2ccccc2c2cc(/C=N/NC(=O)c3ccccc3)ccc21 | 41.4% (inactive) |
| CN(NS(=O)(=O)c1ccc(Cl)cc1)c1nc(C(F)(F)F)nc2ccccc12 | 26% (inactive) |
| COc1ccc(CNC(=O)CCC(=O)N2CC(C)Oc3ccccc32)cc1 (stereo unspecified) | -16.3% (inactive) |
| CC(C)(C)NC(=O)C1CCN(S(=O)(=O)c2cccc(C(F)(F)F)c2)CC1 | -13.7% (inactive) |
| Cc1cccc(N(Cc2ccccc2)C(=O)CCl)c1 | -31.5% (inactive) |
| Cc1cccc(Nc2ncnc3ccc(Br)cc23)c1 | 42.4% (inactive) |
| NS(=O)(=O)c1ccc(NC(=S)Nc2ccn(Cc3cccc4ccccc34)n2)cc1 | 56.6% (active) |
| CCOc1ccc(C(=O)NC(=S)N(Cc2ccccc2)Cc2ccccc2)cc1 | 51.4% (inactive) |
| O=C(Nc1ccc(Oc2ccc(Cl)cc2)c(Cl)c1)c1cc(I)cc(I)c1O | -14.3% (inactive) |
| Cc1ccccc1OCC(=O)N/N=C/c1c(C)nn(-c2ccccc2)c1Cl | -26.9% (inactive) |
| Cc1ccc(CCNC(=O)C23C[C@H]4C[C@@H](C2)CC(n2nnc(C)n2)(C4)C3)cc1 | -3.3% (inactive) |
| FC(F)(F)c1ccc(/C=N/NC(=S)NC2CCCCC2)cc1 | -19.8% (inactive) |

| SMILES | inhibition |
| --- | --- |
| CC(=O)OC1CCC(OC(C)=O)c2c1n([O-])c(C)c(C)[n+]2=O (stereo unspecified) | 79.5% (active) |
| CC1CCCC(C)N1C(=O)Cn1nnc(-c2ccc([N+](=O)[O-])cc2)n1 (stereo unspecified) | -36.1% (inactive) |
| CCOc1ccc(C(=O)Nc2cccc3ncccc23)cc1Cl | 8.8% (inactive) |
| Cc1scc(C(=O)Nn2cnnc2)c1-c1ccccc1 | -12.5% (inactive) |
| CS(=O)(=O)c1nc(-c2ccccc2)cc(-c2ccccc2)c1C#N | 68.3% (active) |
| Cc1ccc(S(=O)(=O)CNC(=O)c2ccccc2)cc1 | -6.8% (inactive) |
| CN(C)C(CNc1ncnc2sccc12)c1ccccc1 (stereo unspecified) | 4% (inactive) |
| COc1ccc(Br)cc1C1CC(=O)C(C)C(c2cc(Br)ccc2OC)N1 (stereo unspecified) | -12% (inactive) |
| CC(C)(C)c1cc(CN2CCN(CCO)CC2)cc(C(C)(C)C)c1O | 45.2% (inactive) |
| Cc1csc(NC(=O)c2cc3c(s2)CCCCC3)n1 | 73.7% (active) |
| COCCCn1c(SCc2ccc(OC)cc2)nc2cc(OC)c(OC)cc2c1=N | -11.5% (inactive) |
| CC(Sc1n[nH]c(N)n1)C(=O)NC1CCCCC1C (stereo unspecified) | -7.3% (inactive) |
| CCOc1ccc(-c2c(C)sc3nc[nH]c(=O)c23)cc1 | -20.6% (inactive) |
| CCOCCCNC(=O)c1ccc(N2CC3CC(C2)c2cccc(=O)n2C3)c(NC(=O)Nc2cccc(OC)c2)c1 (stereo unspecified) | -1.7% (inactive) |
| COc1ccc(/C(N)=N/OC(=O)c2cccs2)cc1OC | -61.8% (inactive) |
| COc1cc2[nH]c(=O)n(CCC(=O)NCc3cccnc3)c(=O)c2cc1OC | -17.4% (inactive) |
| Fc1ccccc1/C=N/Nc1nc2ccccc2o1 | -1.1% (inactive) |
| COc1ccc(C(=O)O)cc1NC(=S)NC(=O)Cc1ccc(Cl)cc1 | -11.2% (inactive) |
| Cc1ccc(NC(=O)c2cc(C)nc3ccccc23)c(C)c1 | -34.7% (inactive) |
| Cc1ccccc1Cn1c(C)nc2ccc([N+](=O)[O-])cc2c1=O | -19.5% (inactive) |
| Cc1ccccc1-n1c(SCc2csc(Nc3ccccc3)n2)nnc1-c1cccnc1 | -18.5% (inactive) |
| COc1cc(CCNC(=O)c2ccccc2NC(=O)C2=C(C)OCCS2)cc(OC)c1OC | 17.9% (inactive) |
| COc1cccc(C(=O)Nc2nnc(S(=O)(=O)N(C)Cc3ccc(F)cc3)s2)c1 | 16.8% (inactive) |
| C=CCNC(=S)N/N=C/c1ccc(-c2ccc(Br)cc2)o1 | -6.5% (inactive) |
